# Assay outcomes: PubChem BioAssay, National Center for Advancing Translational Sciences (NCATS)
# Sampled rows, rich in hits. Any-hit rate of the full collection: about 11%.
# Sm TGR block – S. mansoni TGR enzyme inhibition | Q962Y6 | purified TGR, DTNB reduction, TNB absorbance 405 nm | Potency, µM (doses to about 114 µM), without a hit: at the top dose activity change, negative = inhibition, hits mostly inhibitors | 360,000 tested, 3% active; further: on the % scale 0 is the no-effect control and ±100 the full control effect; nearly all actives have a fitted effect of over 60% in size
#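 First, TGR (20 nM dispensed) and NADPH were mixed with compound. Second, a 15 min room-temperature incubation followed. Third, further NADPH and then DTNB were added to start the reaction. Finally, TNB absorbance was monitored kinetically.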
# Pf growth 96h – P. falciparum growth inhibition at 96 hour, primary screen for plastid delayed-death inhibitors. 320,000 tested, 6.9% active. P. falciparum luciferase reporter growth, 96 h. Potency, µM (top dose mostly 28.7 µM), for the others: at the top dose activity change, negative = inhibition, most hits filed as inhibitors. AID 504834; further: on the % scale 0 is the no-effect control and ±100 the full control effect
#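 P. falciparum expressing integrated firefly luciferase grown in erythrocytes (2% hematocrit, 0.05% parasitemia final) with compounds for 96 hours at 37 C, 5% CO2. Growth inhibition read as loss of luminescence after adding luciferase detection reagent.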
# NS1 inh – inhibitors of influenza NS1 protein function | AID 2326 | Potency, µM (series often up to 46.1 µM), for inactives: top-dose activity, positive = more growth | 270,000 tested, 0.4% active; calls by dose curve; further: actives are rising curves; nearly all actives have a fitted effect of over 50% in size
#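 S. cerevisiae expressing influenza A NS1, grown in glucose, washed, then diluted 1:100 into pH 6.0 -URA galactose medium with 23 nl compound. Growth recovery read as OD600; NS1-free strain serves as control.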
# AMA1-RON2 inh – inhibitors of Plasmodium falciparum AMA1-RON2 interaction; AlphaScreen AMA1-biotinylated RON2 peptide binding; Potency, µM (doses to about 58.2 µM), for the others: at the top dose activity change, negative = inhibition, most hits filed as inhibitors; 360,000 tested, 0.2% active; AID 720542;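 further: 0% = vehicle wells and -100% = peptide control; nearly all actives have a fitted effect of over 45% in size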
#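 AMA1 (3D7) with his tag at 25 nM final met compounds first, then biotinylated RON2 peptide at 25 nM; detection used donor plus acceptor beads, 10 µg/mL apiece, read by AlphaScreen after 30 min at room temperature.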
# Pf growth 48h – P. falciparum growth inhibition at 48 hours (one generation); P. falciparum luciferase growth in erythrocytes, 48 h; 310,000 tested, 5.9% active; Potency, µM (highest dose often 28.7 µM), without a hit: top-dose activity change, negative = inhibition, usual class: inhibitors; AID 504832; further: on the % scale 0 is the no-effect control and ±100 the full control effect
#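 Growth was read as firefly luciferase luminescence after a 48 h, 37 C, 5% CO2 exposure of compounds to reporter-bearing P. falciparum cultures (0.1% parasitemia, 2% hematocrit final) in Albumax-supplemented RPMI 1640.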
# The depositor's hits bear a star; i = inactive; ? = inconclusive; . = no result shown; [ ] = dose if it differs, or a comment. Unless noted, the call rests on the fitted dose curve; in most records, active means well fitted curve in the direction sought with a large enough effect; inconclusive means small, poorly fitted or top-dose-only effect, or another doubt; inactive means no such curve, though single readings can be large; an effect the other way counts as inactive or inconclusive. Potency means the concentration at half of the fitted maximal effect.
SMILES,Sm TGR block,Pf growth 96h,NS1 inh,AMA1-RON2 inh,Pf growth 48h
Cc1ccc(O)c(NC(=O)c2ccc3c(c2)C(=O)N(Cc2ccco2)C3=O)c1,0%,16%,-35%,9%,1%
Cc1cc(C)c(-c2c(O)c3c(n(C)c2=O)CC(C)(C)CC3=O)c(C)c1,-12%,5.9µM*,-23%,7%,?
Cc1ccc2[nH]c(C)c(CC(=O)O)c2c1,?,.,9%,-5%,?
Oc1cc2c(cc1CN1CCN(c3ncccn3)CC1)OCO2,1µM*,10%,-10%,-9%,2%
COCC(=O)NC1CC2CCC(C1)N2C(=S)Nc1ccccc1C(=O)OC (stereo not given),-3%,36%,4%,6%,49%
CCC(=O)Nc1cccc(C2=NOC3(C2)C[C@@H](C(N)=O)N(C(=O)CC)C3)c1 (stereo not given in full),-23%,0%,2%,8%,70%
O=C(NCCOc1ccccc1)c1cc(S(=O)(=O)N2CCOCC2)ccc1F,4%,?,-5%,8%,6%
O=C(CN1CCN(c2ccc(F)cc2)CC1)c1ccc2c(c1)OCO2,45µM*,-9%,-27%,0%,6%
C[C@@H]1CN([C@H](C)CO)C(=O)CCCn2nncc2CO[C@@H]1CN(C)C(=O)C1CCCCC1,.,.,.,3%,.
CC(C)(C)C(=O)CSc1nc2ccsc2c(=O)n1Cc1ccccc1F,12%,.,.,.,.
CCc1ccc(-n2nc(CO)c(C(=O)NCc3cccs3)n2)cc1,6%,.,.,.,.
Cc1cc(N2C(=O)C=CC2=O)c([N+](=O)[O-])cc1C,0.71µM*,?,-36%,13%,5%
CN(C)C(=O)NC(Nc1cccc([N+](=O)[O-])c1)C(Cl)(Cl)Cl (stereo not given),20µM*,20%,.,-8%,?
O=C(COc1ccc(F)cc1)Nc1c(C(=O)N2CCC(N3CCCCC3)CC2)oc2ccccc12,-20%,?,3%,2%,?
O=C1O[C@H](CN2CCOCC2)CN1/N=C\c1ccc([N+](=O)[O-])o1,.,?,.,.,-17%[12.8 µM]
COc1ccc(NS(=O)(=O)c2cccc(C(=O)NNC(=O)c3cccc(NC(C)=O)c3)c2)cc1,-2%,12%,.,42%,?
O=C(c1ccco1)N1N=C(c2ccncc2)CC1(O)C(F)(F)F (stereo not given),-18%,5.2µM*,-1%,42%,18%
O=C(C=C1SCCS1)/C=C/c1ccco1,7.1µM*,331%,-8%,?,297%
CC(=O)Nc1ccc(S(=O)(=O)NCCC(=O)OCc2csc(CC(=O)Nc3ccccc3C)n2)cc1,0%,?,.,7%,12µM*
COc1cc(C(=S)N2CCCC2)ccc1OS(=O)(=O)c1ccc(NC(C)=O)cc1,-2%,126%,.,-4%,2.1µM*
Clc1cccc(CN2C3=NCCCN3c3ccccc32)c1,13%,?,-1%,-8%,-17%
Cc1ccc([N+](=O)[O-])cc1NC(=O)c1cccnc1,-33%,10µM*,-1%,-2%,-4%
O=C(C[C@@H]1C[C@H]2c3cc(NC(=O)C4CCC4)ccc3O[C@H]2[C@@H](CO)O1)NCc1ccc(-c2ccccc2)cc1,.,.,.,-5%,.
CCc1nonc1NC(=O)COc1ccc(Cl)c(C)c1,3%,4.1µM*,-26%,4%,?
CCCCC(=O)Nc1ccc(N2CCN(c3ccc(F)cc3)CC2)cc1,1%,2%,3%,-6%,.
SMILES,Sm TGR block,Pf growth 96h,NS1 inh,AMA1-RON2 inh,Pf growth 48h
Cn1c(SCc2cccc([N+](=O)[O-])c2)nc2c(c1=O)SCC2,0%,3.7µM*,.,?,?
O=C1CN(C(=O)COC(=O)c2cccs2)c2ccccc2N1,2%,28%,.,-5%,9%
Cc1ccc(CCNC(=O)CCCn2nc(C)c3c(C)n(-c4ccc(C)cc4)nc3c2=O)cc1,-19%,?,9%,16%,1%
O=C(O)c1ccc(N=c2oc3cc(O)ccc3cc2C(=O)NCc2ccccc2)cc1,3%,?,.,-2%,-28%
O=S(=O)(c1ccc2ccccc2c1)N1CCC(c2nc(-c3ccncc3)no2)CC1,3%,?,12%,-7%,13µM*
N#C/C(=C/c1ccc(N2CCOCC2)o1)C(=O)NC1CCCCC1,32µM*,211%,-3%,10%,?
Cc1noc(C)c1C(=O)Nc1cccc(S(=O)(=O)N2CCCCC2)c1,-5%,8.3µM*,.,5%,-15%
COc1ccccc1/C=C/C(=O)N1CCc2cc(OC)c(OC)cc2C1C (stereo not given),-13%,?,-10%,-5%,-9%
CC(=O)c1ccc(NC(=O)c2nc(-c3ccccc3)n(-c3ccccc3Cl)n2)cc1,5%,.,.,.,.
O=C(COC(=O)c1cc(S(=O)(=O)N2CCc3ccccc3C2)ccc1Cl)NCc1ccco1,18µM*,25%,14%,12%,.
COc1ccccc1NC(=O)Cn1cnc2sc(C)c(S(=O)(=O)N3CCCCC3)c2c1=O,-13%,0.52µM*,-5%,0%,-22%
CCOc1ccccc1OCC(=O)NCc1ccco1,20µM*,?,-15%,0%,-6%
Cc1ccc(-c2cc(C(=O)Nc3ccncc3)c3ccccc3n2)cc1,16%,1.5µM*,.,0%,1.7µM*
Cc1ccc(O)c(-c2cc(C(=O)NCc3ccncc3)[nH]n2)c1,-2%,4.1µM*,-10%,56%,2.9µM*
Cn1c(=O)cc2c3c(c(N4CCCCC4)ccc31)C(=O)c1ccccc1-2,1%,-16%,2%,?,?
COc1ccc(NC(=O)CSc2oc(-c3ccco3)nc2S(=O)(=O)c2ccccc2)c(OC)c1,-29%,.,.,.,.
Brc1cccc(CNc2nc3ccccc3n2CCN2CCCCC2)c1,13%,12µM*,-1%,-5%,?
O=C(c1ccc([N+](=O)[O-])o1)N1CCc2ccccc2C1,0%,5.2µM*,-79%,-3%,?
CCN(CC)S(=O)(=O)c1ccc2c(c1)nc(SCC(=O)N1CCOCC1)n2-c1ccccc1OC,9%,12µM*,17%,-7%,?
Cc1cc(C)n(CC(=O)NC2C(=O)N3C(C(=O)O)=C(CSc4nnc(C)s4)CSC23)n1 (stereo not given),25µM*,8%,.,66%,11%
